The source of these data is PubChem BioAssay (EPA / NIEHS).

Assay [1] deals with Luciferin 4-monooxygenase (Photinus pyralis) (UniProt P08659). As to the kind of experiment: CCTE_Simmons_QuantiLum_inhib_2: CCTE's Firefly Luciferase Inhibition Assay, Simmons Lab (AID 2283767).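 As to AC50: potency for inhibitors that lower luciferase luminescence relative to DMSO.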 In a few lines: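 Counter-screen for nonspecific enzyme inhibition: purified firefly luciferase incubated 30 min at 37C with chemicals up to 87.5 uM final, then luminescence measured after luciferin/dATP injection; activity fitted against DMSO baseline.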
Chain of Luciferin 4-monooxygenase (Photinus pyralis) (P08659 whole entry, looked up): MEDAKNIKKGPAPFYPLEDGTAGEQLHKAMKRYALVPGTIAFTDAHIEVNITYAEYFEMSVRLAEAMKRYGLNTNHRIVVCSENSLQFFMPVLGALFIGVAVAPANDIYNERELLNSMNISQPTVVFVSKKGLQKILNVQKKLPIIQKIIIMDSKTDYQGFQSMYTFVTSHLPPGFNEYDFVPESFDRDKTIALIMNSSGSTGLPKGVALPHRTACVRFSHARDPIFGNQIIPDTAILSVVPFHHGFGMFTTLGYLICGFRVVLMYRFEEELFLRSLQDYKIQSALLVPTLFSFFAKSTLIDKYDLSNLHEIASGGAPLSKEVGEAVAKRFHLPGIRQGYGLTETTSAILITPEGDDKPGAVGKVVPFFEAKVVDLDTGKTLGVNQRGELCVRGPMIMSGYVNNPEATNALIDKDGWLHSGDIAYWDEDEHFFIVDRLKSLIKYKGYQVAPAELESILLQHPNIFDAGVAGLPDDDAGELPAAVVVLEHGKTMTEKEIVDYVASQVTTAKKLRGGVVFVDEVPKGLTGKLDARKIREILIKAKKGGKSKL

Assay [2] is described as follows: ACEA_AR_agonist_AUC_viability: ACEA Biosciences xCELLigence Real-Time Cell Analysis on Androgen Receptor Agonism for Viability (AID 2283775).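 As to AC50: viability read 80 hours after compound addition.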 In a few lines:
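Read-out is area under the impedance curve at 80 h post-dose in 22Rv1 cells, with DMSO as baseline and signal loss taken as reduced viability. Compounds ran in duplicate from 100 uM final.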

A short description of assay [3]: ACEA_AR_antagonist_AUC_viability: ACEA Biosciences xCELLigence Real-Time Cell Analysis on Androgen Receptor Antagonism for Viability (AID 2283776).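 Also: 22Rv1 human prostate cancer cells growing on impedance electrode plates; area under impedance growth curve at 80 h after dosing as viability; hits lower the growth signal relative to DMSO meaning cytotoxicity.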 An outline of the steps: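 Viability endpoint from label-free cell-index monitoring: 22Rv1 cultures treated with an eight-point 1:4 dilution series starting at 100 uM final, AUC at 80 h fitted against DMSO.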
Assay [4] is described as follows: CEETOX_H295R_MTT_cell_viability: Viability Assessment in the CeeTox HT-H295R MTT Assay (AID 2283718; active = hit-call score of the fitted dose curve at least 0.9, where 1 is the maximum; inactive = score below 0.9). In a few lines:
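Human H295R adrenal cells, prestimulated 48 h with 10 uM forskolin, were exposed 48 h to chemicals in 0.1% DMSO. Viability was measured in the same wells by MTT (0.5 mg/ml, 4 h, 37 C), absorbance 570/650 nm, as percent of controls.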

Assay [5] has as its target zebrafish Estrogen Receptor (ESR1), esr1 (gene 259252) (UniProt P57717). As to the kind of experiment: ATG_zfER1_XSP1: Attagene TRANS-FACTORIAL Multi-Species (XSP1) HepG2 Assay for zebrafish Estrogen Receptor (ESR1) (AID 2283772). An outline of the steps:
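Exogenous chimeric receptor-GAL4 activity is measured in transiently transfected human HepG2 liver cells after 24 h compound exposure. Reporter transcripts are detected by RT-PCR and fluorescent capillary electrophoresis, analysed for signal gain relative to DMSO.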

Assay [6] has as its system zebrafish Estrogen Receptor (ESR2B), gene 317733. As to the kind of experiment: ATG_zfER2b_XSP1: Attagene TRANS-FACTORIAL Multi-Species (XSP1) HepG2 Assay for zebrafish Estrogen Receptor (ESR2B) (AID 2283773). An outline of the steps:
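HepG2 cells transiently transfected with GAL4-UAS reporter units for chimeric zebrafish ER2b-Gal4, with 3 nM 6-alpha-fluorotestosterone present; reporter mRNA measured 24 h after dosing by RT-PCR and capillary electrophoresis, gain versus DMSO.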

The test system of assay [7] is frog Estrogen Receptor (ESR2), gene 100174814. As to the kind of experiment: ATG_frER2_XSP1: Attagene TRANS-FACTORIAL Multi-Species (XSP1) HepG2 Assay for frog Estrogen Receptor (ESR2) (AID 2283774). In a few lines: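 HepG2 cells transiently transfected with GAL4-UAS reporter units expressing chimeric frog ER-Gal4; 3 nM 6-alpha-fluorotestosterone present. After 24 h dosing, reporter mRNA quantified by RT-PCR and capillary electrophoresis; gain-of-signal fitted relative to DMSO.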

In assay [8] the test system is frog Estrogen Receptor (ESR1), gene 398734. As to the kind of experiment: ATG_frER1_XSP1: Attagene TRANS-FACTORIAL Multi-Species (XSP1) HepG2 Assay for frog Estrogen Receptor (ESR1) (AID 2283777). In a few lines: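 HepG2 cells transiently transfected with frog ER–GAL4 chimera and GAL4-UAS reporter, with 3 nM 6-alpha-fluorotestosterone present; 24 h dosing, reporter mRNA quantified by RT-PCR and capillary electrophoresis, gain of signal versus DMSO.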

Results filed as inconclusive are left out. Active and inactive are the calls of the source. The calls were made as follows, unless noted: active = hit-call score of the fitted dose curve at least 0.9, where 1 is the maximum; inconclusive = response in the unintended direction; inactive = score below 0.9.

Chain of zebrafish Estrogen Receptor (ESR1), esr1 (gene 259252) (P57717 whole entry, looked up, the tested form may be a part): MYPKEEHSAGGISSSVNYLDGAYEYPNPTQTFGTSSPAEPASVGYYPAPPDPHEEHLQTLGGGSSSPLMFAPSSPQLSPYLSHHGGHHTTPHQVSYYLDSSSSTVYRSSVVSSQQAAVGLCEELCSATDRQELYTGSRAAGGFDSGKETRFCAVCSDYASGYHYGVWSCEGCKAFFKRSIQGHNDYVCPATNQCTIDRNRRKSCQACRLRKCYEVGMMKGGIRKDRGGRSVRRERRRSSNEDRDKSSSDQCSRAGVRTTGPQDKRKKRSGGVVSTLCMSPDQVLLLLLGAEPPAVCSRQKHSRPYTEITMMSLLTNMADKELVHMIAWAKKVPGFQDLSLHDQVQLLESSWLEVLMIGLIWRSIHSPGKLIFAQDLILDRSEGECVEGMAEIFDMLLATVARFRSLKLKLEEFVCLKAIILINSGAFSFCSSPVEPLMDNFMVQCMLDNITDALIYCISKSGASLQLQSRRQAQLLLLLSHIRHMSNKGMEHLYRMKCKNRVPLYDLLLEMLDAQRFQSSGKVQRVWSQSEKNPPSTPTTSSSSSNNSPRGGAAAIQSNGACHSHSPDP

Take `CCCCc1ccc(N)cc1`: the compound was called inactive in assay [1], in assay [2] and in assay [3].
As to `Cc1ccc(C(C)C)cc1O`, the compound was called inactive in assay [4], in assay [1], in assay [2] and in assay [3].
`c1ccc2[nH]ccc2c1`: the compound was called inactive in assay [1], in assay [2] and in assay [3].
Consider `Nc1cc([N+](=O)[O-])ccc1Cl`, for which the call in assay [4] was inactive.
On to `CC(C)c1cccc(O)c1`, for which the outcome in assay [4], in assay [1] and in assay [3] was inactive.
As to `O=C(O)C[C@H](O)C[C@H](O)/C=C/c1c(C2CC2)nc2ccccc2c1-c1ccc(F)cc1`, the call in assay [4] was inactive.
Consider `O=c1cc(-c2ccccc2)oc2cc(O)cc(O)c12`, for which the compound was called inactive in assay [4] and in assay [3]. Besides, the AC50 in assay [1] was 5.53 µM (active).
In the case of `CN(C)c1ccc(O)c2c1C[C@H]1C[C@H]3[C@H](N(C)C)C(=O)C(C(N)=O)=C(O)[C@@]3(O)C(=O)C1=C2O`, the call in assay [1] was inactive.
On to `CCC/C=C/C=O`, for which the call in assay [2] and in assay [3] was inactive.
In the case of `CCCC/C=C\CCCCCCCCCC=O`, the outcome in assay [2] and in assay [3] was inactive.
Take `CCCCCCCCCCN`: the result in assay [2] was inactive.
The same measure, in the same setting: in the case of `CC(C)(C)C(=O)c1ccccc1` it was “inactive”.
Regarding `O=C(Cl)c1cccc(C(=O)Cl)c1`, the compound was classed as inactive in assay [1]. Further, the AC50 in assay [3] is 8.27 µM (active).
For `CCCCCCCCC`, the compound was called inactive in assay [2].
On the same count and under the same terms, the entry for `C=CC(C)(O)CCC=C(C)CCC=C(C)C` (stereo unspecified) is “inactive”.
Turning to `CCN(CC)c1ccc2c(-c3ccccc3C(=O)O)c3ccc(=[N+](CC)CC)cc-3oc2c1`, the AC50 in assay [2] is 9.44 µM (active). Moreover, the compound was called inactive in assay [3].
Turning to `CN(CCOc1ccc(CC2SC(=O)NC2=O)cc1)c1ccccn1` (stereo unspecified), the compound was classed as inactive in assay [5] and in assay [7]. For the same compound, the values for the concentration at half-maximal activity (AC50) in assay [6] and in assay [8] were 0.0787 µM (active) and 0.0666 µM (active), respectively.
Take `CCCCCC(CO)CCC` (stereo unspecified): the result in assay [2] was inactive.
With `CCCCCCCCCCCCCOS(=O)(=O)O`, the result in assay [1] and in assay [3] was inactive.
Regarding `COc1ccc(O)cc1`, the compound was called inactive in assay [1], in assay [2] and in assay [3].
